JMJD2A Tudor = qHTS Assay for Inhibitors of JMJD2A-Tudor Domain | Lysine-specific demethylase 4A (Homo sapiens), O75164 | AlphaScreen JMJD2A-Tudor / H3K4me3 peptide binding | Potency, µM (highest dose often 114 µM), for the others: at the top dose activity change, negative = inhibition, hits mostly inhibitors | 390,000 compounds, 4.4% hits | AID 504339, 2011; note: % is set by controls: 0 for no effect and ±100 for the full control effect; nearly all actives have a fitted effect of over 50% in size
L3MBTL1 block = qHTS Assay for the Inhibitors of L3MBTL1 | Lethal(3)malignant brain tumor-like protein 1 (Homo sapiens), Q9Y468 | Potency, µM (top dose mostly 57.1 µM), for inactives: top-dose activity, negative = inhibition, most hits filed as inhibitors | 230,000 compounds, 0.66% hits | AlphaScreen L3MBTL1–H3K9me1 peptide binding; note: % is set by controls: 0 for no effect and ±100 for the full control effect; nearly all actives have a fitted effect of over 60% in size
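L3MBTL1 (50 nM) pre-complexed 30 min with biotinylated H3(1-15)K9me1 peptide (75 nM), then compounds added for 30 min at room temperature; AlphaScreen streptavidin donor/nickel chelate acceptor beads (10 ug/mL final) read after 30 min dark incubation.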
BAZ2B block = qHTS Assay for Inhibitors of BAZ2B; Bromodomain adjacent to zinc finger domain protein 2B (Homo sapiens), Q9UIF8; AlphaScreen BAZ2B-H3K14Ac peptide displacement; Potency, µM (series often up to 114 µM), without a hit: at the highest dose activity change, negative = inhibition, most hits filed as inhibitors; 360,000 compounds, 4.4% hits; AID 504333, 2011; note: % is set by controls: 0 for no effect and ±100 for the full control effect; nearly all actives have a fitted effect of over 60% in size
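In this displacement format the biotinylated H3(5-23) peptide acetylated at Lys14 serves as ligand at 50 nM, with BAZ2B at 50 nM in PBS pH 7.4 containing 0.01% Tween-20. Donor and acceptor beads are 10 ug/mL final.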
Sfp PPTase inh = qHTS Assay for Inhibitors of Bacillus subtilis Sfp phosphopantetheinyl transferase (PPTase). Biochemical Sfp PPTase activity, qHTS. Potency, µM, without a hit: largest response in the series, negative = inhibition, actives largely listed as inhibitors. 310,000 compounds, 3.5% hits. AID 1490, 2009;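 note: the enzyme is Sfp with the accession as filed and its product quenches rhodamine fluorescence; 0% = enzyme reaction without inhibitor and -100% = no enzyme wells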
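After 15 min at room temperature with compound, 15 nM Sfp received 5 uM rhodamine-CoA plus 12.5 uM BHQ-2-ybbR (50 mM Hepes pH 7.6, 10 mM MgCl2). Rate came from the fluorescence difference over 30 min, ex 525/em 598 nm.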
HP1b binding inh = HTS for Inhibitors of HP1-beta Chromodomain Interactions with Methylated Histone Tails. Potency, µM (series often up to 114 µM), for inactives: at the highest dose activity change, negative = inhibition, actives largely listed as inhibitors. AlphaScreen HP1-beta / biotin-H3K9me3 peptide binding. 390,000 compounds, 0.56% hits. Chromobox protein homolog 1 (Homo sapiens), P83916; note: nearly all actives have a fitted effect of over 70% in size
Target sequence (P83916 whole entry, looked up): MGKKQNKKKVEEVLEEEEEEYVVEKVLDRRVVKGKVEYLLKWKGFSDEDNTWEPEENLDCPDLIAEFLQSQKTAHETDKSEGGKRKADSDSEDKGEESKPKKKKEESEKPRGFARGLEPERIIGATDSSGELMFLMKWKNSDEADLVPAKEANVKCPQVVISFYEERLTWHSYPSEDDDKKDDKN
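HP1-beta protein (50 nM final) preincubated 30 min at room temperature with biotinylated H3(1-18)K9me3 peptide (50 nM) in PBS pH 7.4, 0.01% Tween-20, then compound added for 30 min. AlphaScreen streptavidin donor/nickel chelate acceptor beads (10 ug/mL final), 30 min dark, luminescence read.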
G9a inh = qHTS Assay for Inhibitors of Histone Lysine Methyltransferase G9a; Histone-lysine N-methyltransferase EHMT2 (Homo sapiens), Q96KQ7; G9a H3K9 monomethylation, AlphaScreen, 2 h; Potency, µM (doses to about 102 µM), inactives show top-dose activity, negative = inhibition, usual class: inhibitors; 350,000 compounds, 8.8% hits; AID 504332, 2011; note: % is set by controls: 0 for no effect and ±100 for the full control effect; nearly all actives have a fitted effect of over 75% in size
Target sequence (Q96KQ7 913-1193 limits assumed): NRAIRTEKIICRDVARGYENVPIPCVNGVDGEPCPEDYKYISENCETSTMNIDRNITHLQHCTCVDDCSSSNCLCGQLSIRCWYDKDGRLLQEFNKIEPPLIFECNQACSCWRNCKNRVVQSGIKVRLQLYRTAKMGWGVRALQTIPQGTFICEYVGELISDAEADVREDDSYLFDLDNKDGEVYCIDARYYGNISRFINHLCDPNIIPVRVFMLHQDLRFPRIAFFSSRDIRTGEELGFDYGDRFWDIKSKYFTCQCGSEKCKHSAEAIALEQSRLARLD
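Enzyme 20 nM + cpd, 15 min RT; add b-H3K9 pep 500 nM / SAM 20 uM; 2 h RT; anti-H3K9me1 Ab 0.5 ug/mL + SA donor / anti-rabbit acceptor beads 20 ug/mL each, 10 min; AlphaScreen read.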
Active calls of the source: *; [ ] = another dose, or the depositor's remark. This is a sample that favours compounds with a hit; in the whole collection about 12% have one here. Calls come from the whole dose curve; as a rule, active = well fitted curve in the direction sought with a large enough effect; inconclusive = small, poorly fitted or top-dose-only effect, or another doubt; inactive = no such curve, though single readings can be large; an effect the other way counts as inactive or inconclusive. Potency is the fitted concentration of half-maximal effect.

Screening O=C1c2cccnc2C(=O)N1Cc1ccc(S(=O)(=O)NCc2ccco2)s1 returned JMJD2A Tudor -34.6%, BAZ2B block 79.4µM*, Sfp PPTase inh 6.3%, HP1b binding inh 32.8% and G9a inh 3.4%.
CCCCN(C)Cc1cc(=O)oc2cc3c(cc12)CCCC3 was read as JMJD2A Tudor 39.6%, L3MBTL1 block 22.8%, BAZ2B block 34.9%, Sfp PPTase inh -6.2%, HP1b binding inh 85.9% and G9a inh 111.6%.
Screening O=C(COC(=O)CCCc1nc2ccccc2s1)Nc1ncc(Cl)cc1Cl returned JMJD2A Tudor inconclusive, L3MBTL1 block -15.1%, BAZ2B block inconclusive, Sfp PPTase inh 0.3%, HP1b binding inh 9.9% and G9a inh inconclusive.
Screening CCOc1ccc(NC(=O)Cn2c(=O)n(CCCC(=O)NC3CCN(Cc4ccccc4)CC3)c(=O)c3ccccc32)cc1 returned JMJD2A Tudor -16.4%, BAZ2B block 0.4%, Sfp PPTase inh 9.8%, HP1b binding inh -2.7% and G9a inh -8.3%.
C=C(C)CNC(=S)N/N=C(\C)c1ccc(-n2ccnc2)cc1 was read as JMJD2A Tudor -21.5%, BAZ2B block -36.4%, Sfp PPTase inh 6.0%, HP1b binding inh 20.3% and G9a inh 25.1%[59 µM].
CCC(C(=O)NC1CCCC1)N(C(=O)Cn1nnc(-c2ccc(C)o2)n1)c1ccc(OC)cc1 (stereo not given) was read as JMJD2A Tudor -10.7%, BAZ2B block 3.1%, Sfp PPTase inh -2.5%, HP1b binding inh 11.0% and G9a inh 6.4%.
CC(C)c1ccc(S(=O)(=O)N2CCN(Cc3cccc(F)c3)CC2)cc1 was read as JMJD2A Tudor 4.7%, BAZ2B block 16.4%, HP1b binding inh 92.9% and G9a inh inconclusive.
Screening O=C(CSc1nc(=O)n(Cc2ccco2)c2c1CCC2)NCc1ccc(Cl)cc1 returned JMJD2A Tudor 6.5%, BAZ2B block -1.0%, HP1b binding inh 32.4% and G9a inh -4.1%[59 µM].
`COc1ccc2nc(NC(=O)c3ccc(S(=O)(=O)N4CCCC(C)C4)cc3)sc2c1` (stereo not given) gave JMJD2A Tudor -7.5%, BAZ2B block -2.0%, HP1b binding inh 19.2%[57 µM] and G9a inh 8.9%[59 µM].
`CN1CCc2cc3c(cc2[C@@H]1[C@@H]1C(=O)Oc2c1ccc1c2OCO1)OCO3` gave Sfp PPTase inh 5.2%.
CCOC(=O)c1c(NC(=O)c2cc(-c3ccc(Cl)cc3)on2)sc(C)c1C was read as JMJD2A Tudor -6.5%, BAZ2B block 3.0%, HP1b binding inh 6.5% and G9a inh 8.91µM*.
CCCCc1c(C)nc2ccccc2c1SCCC(=O)O was read as JMJD2A Tudor -15.6%, L3MBTL1 block -10.3%, BAZ2B block inconclusive, Sfp PPTase inh 22.7%, HP1b binding inh 19.8% and G9a inh 50.1µM*.
CCOc1ccc(C(=O)CCC(=O)Nc2ncccc2O)cc1 was read as JMJD2A Tudor -31.0%, L3MBTL1 block -14.3%, BAZ2B block 56.2µM*, HP1b binding inh 13.0% and G9a inh 1.1%[2.33 µM].
For COc1cc(Cl)cc(/C=N/NC(N)=O)c1O the results were JMJD2A Tudor -21.8%[57.1 µM], L3MBTL1 block 3.6%, BAZ2B block -4.2%, Sfp PPTase inh inconclusive, HP1b binding inh 14.8% and G9a inh inconclusive.
O=C(COc1ccccc1)NC(Cc1c[nH]c2ccccc12)C(=O)O (stereo not given) was read as JMJD2A Tudor -19.8%, L3MBTL1 block -3.8%, BAZ2B block -38.7%, Sfp PPTase inh -13.8%, HP1b binding inh 21.5% and G9a inh 35.5µM*.
`CN(C)c1ncnc2ccc(-c3cccc(NS(C)(=O)=O)c3)cc12` gave Sfp PPTase inh 30.0% and G9a inh 15.2%[0.501 µM].
For Cc1csc(NC(=O)Cc2coc3cc(C)c(C(C)C)cc23)n1 the results were JMJD2A Tudor -31.6%, BAZ2B block inconclusive, Sfp PPTase inh 19.3%, HP1b binding inh 14.9% and G9a inh 44.7µM*.
For Cc1nn(C)c(Oc2cccc(Cl)c2)c1C#N the results were JMJD2A Tudor 20µM*, L3MBTL1 block -17.0%, BAZ2B block 7.9%, Sfp PPTase inh 3.0%, HP1b binding inh 17.4% and G9a inh 22.7%.
For CCOC(=O)CN(C)C(=O)C1CC(CO[Si](C)(C)C(C)(C)C)=CN1C(=O)OC(C)(C)C (stereo not given) the results were JMJD2A Tudor -26.2%, Sfp PPTase inh -0.2% and HP1b binding inh 17.9%.
For C(=C\c1ccco1)/C1=NN(c2ccccc2)C(c2ccco2)C1 (stereo not given) the results were JMJD2A Tudor 31.2%, L3MBTL1 block 21.3%, BAZ2B block inconclusive, Sfp PPTase inh 28.2µM*, HP1b binding inh 54.9% and G9a inh -0.6%[59 µM].
`Cc1ccc(S(=O)(=O)c2nc(-c3ccco3)oc2SCc2ccc(F)cc2)cc1` gave JMJD2A Tudor -8.9%, BAZ2B block -13.1%, HP1b binding inh 17.9% and G9a inh inconclusive.
Screening C[C@H]1Cc2c(COc3ccccc3)nc3c(c2CO1)CN(C(=O)Cc1cccs1)CC3 returned Sfp PPTase inh 0.7%.
For CC[C@@H]1C/C=C\Cc2ccccc2[C@@H](C(=O)C[C@H](O)CC(C)=O)OC1=O the results were JMJD2A Tudor -8.9%, L3MBTL1 block 8.8% and HP1b binding inh 44.9%.
CCOc1ccc(-c2cn3c(n2)sc2cc(C(=O)NCCCN(CC)CC)ccc23)cc1 was read as JMJD2A Tudor 7.2%, BAZ2B block 2.3%, HP1b binding inh 28.7% and G9a inh -3.4%[59 µM].

Compound activity as filed in PubChem.
